{"source": "paper PMC7862700", "about": "“An all-to-all approach to the identification of sequence-specific readers for epigenetic DNA modifications on cytosine”", "assay_in_all_cases": "DAPPL (digital affinity profiling via proximity ligation, sequencing); 10 mM Tris-HCl pH 7.5, 50 mM NaCl, 1 mM DTT, 4% glycerol, room temperature, 30 min; GST-TFs on glutathione beads, 16-mer random dsDNA library, 0.1% formaldehyde crosslink after washing; high values mean tight binding", "key": {"FLI1": {"molecular_target": "T1, FLI1 (Homo sapiens, UniProt Q01543 1-452)", "T1 sequence": "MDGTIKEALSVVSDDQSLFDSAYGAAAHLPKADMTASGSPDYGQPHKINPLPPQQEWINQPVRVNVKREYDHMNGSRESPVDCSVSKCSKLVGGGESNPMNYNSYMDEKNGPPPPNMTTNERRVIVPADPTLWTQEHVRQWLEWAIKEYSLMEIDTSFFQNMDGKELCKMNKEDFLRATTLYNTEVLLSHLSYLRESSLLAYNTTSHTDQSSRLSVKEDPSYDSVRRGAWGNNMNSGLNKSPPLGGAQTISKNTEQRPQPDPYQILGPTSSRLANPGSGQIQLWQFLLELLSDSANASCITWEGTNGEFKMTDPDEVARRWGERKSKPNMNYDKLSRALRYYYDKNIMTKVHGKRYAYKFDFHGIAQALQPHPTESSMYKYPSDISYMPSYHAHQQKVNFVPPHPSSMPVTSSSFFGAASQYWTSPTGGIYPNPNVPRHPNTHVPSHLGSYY", "details": "protein: recombinant; tags: N-terminal GST; dsDNA, one strand shown", "procedure,_shortened": "(§1)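 After expression in yeast as GST fusions, human transcription factors were bound to glutathione beads, DNA-barcoded and mixed with a tag-only sample. The pools were incubated with 200 nmole of a 16-mer random double-stranded DNA library in Tris/NaCl/DTT/glycerol buffer (30 min, room temperature), washed and crosslinked with 0.1% formaldehyde. Proximity ligation with BsaI/T4 ligase ran for 1 h at 37 °C, before PCR amplification and sequencing on an Illumina NextSeq500. Binding signal is a hexamer's read frequency for a factor divided by its frequency for the tag-only sample.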"}, "ELK1": {"molecular_target": "T2, ELK1 (Homo sapiens, UniProt P19419 1-428)", "T2 sequence": "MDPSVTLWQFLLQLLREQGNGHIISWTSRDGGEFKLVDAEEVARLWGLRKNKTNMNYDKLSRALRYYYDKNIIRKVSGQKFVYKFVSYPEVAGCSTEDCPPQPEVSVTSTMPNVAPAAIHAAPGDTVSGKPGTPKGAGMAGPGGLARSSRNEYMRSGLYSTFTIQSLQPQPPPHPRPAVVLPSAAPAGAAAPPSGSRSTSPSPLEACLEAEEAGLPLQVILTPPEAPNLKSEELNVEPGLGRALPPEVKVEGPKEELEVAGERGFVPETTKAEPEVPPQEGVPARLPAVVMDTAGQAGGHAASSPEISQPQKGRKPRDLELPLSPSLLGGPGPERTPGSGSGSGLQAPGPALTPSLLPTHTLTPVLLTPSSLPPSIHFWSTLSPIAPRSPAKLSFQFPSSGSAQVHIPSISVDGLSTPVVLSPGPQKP", "details": "protein: recombinant; tags: N-terminal GST; dsDNA, one strand shown", "procedure,_shortened": "as §1"}, "GABPA": {"molecular_target": "T3, GABPA (Homo sapiens, UniProt Q06546 1-454)", "T3 sequence": "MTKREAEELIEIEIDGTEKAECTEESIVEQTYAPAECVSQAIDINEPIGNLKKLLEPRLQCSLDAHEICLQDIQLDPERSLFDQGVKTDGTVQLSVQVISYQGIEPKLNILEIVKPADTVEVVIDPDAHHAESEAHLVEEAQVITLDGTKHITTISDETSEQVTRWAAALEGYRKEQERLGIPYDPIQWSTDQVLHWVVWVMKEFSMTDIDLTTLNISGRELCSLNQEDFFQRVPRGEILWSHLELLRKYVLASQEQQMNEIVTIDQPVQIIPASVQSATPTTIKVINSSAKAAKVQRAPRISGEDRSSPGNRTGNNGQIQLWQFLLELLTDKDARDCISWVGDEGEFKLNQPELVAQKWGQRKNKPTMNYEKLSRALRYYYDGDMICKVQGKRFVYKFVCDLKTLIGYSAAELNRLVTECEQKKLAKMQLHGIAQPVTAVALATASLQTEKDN", "details": "protein: recombinant; tags: N-terminal GST; dsDNA, one strand shown", "procedure,_shortened": "as §1"}, "ERG": {"molecular_target": "T4, ERG (Homo sapiens, UniProt P11308 1-479)", "T4 sequence": "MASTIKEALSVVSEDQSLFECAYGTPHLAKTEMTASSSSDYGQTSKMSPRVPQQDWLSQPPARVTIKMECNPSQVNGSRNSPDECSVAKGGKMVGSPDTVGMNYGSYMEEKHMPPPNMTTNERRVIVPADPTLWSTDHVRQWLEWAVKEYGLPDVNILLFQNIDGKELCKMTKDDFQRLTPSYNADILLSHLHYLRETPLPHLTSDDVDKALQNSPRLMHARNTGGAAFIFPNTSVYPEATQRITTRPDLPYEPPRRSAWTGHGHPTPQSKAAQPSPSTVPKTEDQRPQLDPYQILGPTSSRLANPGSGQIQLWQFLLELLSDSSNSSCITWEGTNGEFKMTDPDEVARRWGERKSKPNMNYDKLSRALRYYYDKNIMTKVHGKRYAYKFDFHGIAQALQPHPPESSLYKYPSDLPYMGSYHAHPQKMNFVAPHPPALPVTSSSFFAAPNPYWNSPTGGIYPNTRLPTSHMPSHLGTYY", "details": "protein: recombinant; tags: N-terminal GST; dsDNA, one strand shown", "procedure,_shortened": "as §1"}, "ELF1": {"molecular_target": "ELF1 (Homo sapiens, UniProt P32519 1-619)", "sequence (P32519 whole entry)": "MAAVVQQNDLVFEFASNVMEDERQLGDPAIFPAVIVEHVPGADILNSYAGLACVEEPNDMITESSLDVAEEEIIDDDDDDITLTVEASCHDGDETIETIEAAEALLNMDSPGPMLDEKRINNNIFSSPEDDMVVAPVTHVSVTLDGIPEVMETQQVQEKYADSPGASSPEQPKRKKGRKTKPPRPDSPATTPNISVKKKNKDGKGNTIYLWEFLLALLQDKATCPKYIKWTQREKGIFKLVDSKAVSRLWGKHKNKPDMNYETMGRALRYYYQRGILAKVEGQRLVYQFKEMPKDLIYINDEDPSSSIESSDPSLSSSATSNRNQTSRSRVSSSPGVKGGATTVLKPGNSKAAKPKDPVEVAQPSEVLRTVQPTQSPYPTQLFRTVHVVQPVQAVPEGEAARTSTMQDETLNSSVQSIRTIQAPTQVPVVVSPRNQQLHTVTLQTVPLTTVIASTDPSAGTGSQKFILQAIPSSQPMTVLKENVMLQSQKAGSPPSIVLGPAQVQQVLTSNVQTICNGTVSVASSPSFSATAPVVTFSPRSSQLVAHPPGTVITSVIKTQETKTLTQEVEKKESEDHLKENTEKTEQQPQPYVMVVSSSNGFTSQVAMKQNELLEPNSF", "details": "protein: recombinant; tags: N-terminal GST; dsDNA, one strand shown", "procedure,_shortened": "as §1"}, "EHF": {"molecular_target": "T5, EHF (Homo sapiens, UniProt Q9NZC4 1-300)", "T5 sequence": "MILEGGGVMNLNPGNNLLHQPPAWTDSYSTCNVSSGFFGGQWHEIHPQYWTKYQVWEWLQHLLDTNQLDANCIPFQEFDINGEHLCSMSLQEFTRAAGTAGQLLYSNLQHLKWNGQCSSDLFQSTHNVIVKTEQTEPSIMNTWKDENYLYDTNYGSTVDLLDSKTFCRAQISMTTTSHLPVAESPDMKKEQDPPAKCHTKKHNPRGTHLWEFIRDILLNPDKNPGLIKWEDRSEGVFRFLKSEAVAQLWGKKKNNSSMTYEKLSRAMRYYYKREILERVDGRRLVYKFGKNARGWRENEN", "details": "protein: recombinant; tags: N-terminal GST; dsDNA, one strand shown", "procedure,_shortened": "as §1"}, "SPIB": {"molecular_target": "SPIB (Homo sapiens, UniProt Q01892 1-262)", "sequence (Q01892 whole entry)": "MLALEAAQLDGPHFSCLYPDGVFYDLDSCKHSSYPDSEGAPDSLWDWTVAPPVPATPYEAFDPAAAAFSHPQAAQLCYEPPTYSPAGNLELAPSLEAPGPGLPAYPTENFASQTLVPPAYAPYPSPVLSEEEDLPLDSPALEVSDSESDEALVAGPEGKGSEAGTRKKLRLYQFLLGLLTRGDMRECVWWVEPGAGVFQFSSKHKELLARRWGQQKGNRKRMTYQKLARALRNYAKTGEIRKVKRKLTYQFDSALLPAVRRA", "details": "protein: recombinant; tags: N-terminal GST; dsDNA, one strand shown", "procedure,_shortened": "as §1"}, "ELK3": {"molecular_target": "T6, ELK3 (Homo sapiens, UniProt P41970 1-407)", "T6 sequence": "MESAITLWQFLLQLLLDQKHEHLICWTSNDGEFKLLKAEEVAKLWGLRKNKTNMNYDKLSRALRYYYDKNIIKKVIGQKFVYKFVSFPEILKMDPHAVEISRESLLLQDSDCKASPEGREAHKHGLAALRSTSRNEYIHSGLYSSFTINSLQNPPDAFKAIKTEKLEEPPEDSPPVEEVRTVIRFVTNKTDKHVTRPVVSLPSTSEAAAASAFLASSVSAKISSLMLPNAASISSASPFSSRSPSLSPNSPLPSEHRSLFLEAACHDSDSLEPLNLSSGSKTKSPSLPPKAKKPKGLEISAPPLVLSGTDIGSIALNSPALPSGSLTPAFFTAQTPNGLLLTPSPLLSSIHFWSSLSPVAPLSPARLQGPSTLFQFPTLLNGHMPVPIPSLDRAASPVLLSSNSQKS", "details": "protein: recombinant; tags: N-terminal GST; dsDNA, one strand shown", "procedure,_shortened": "as §1"}, "FEV": {"molecular_target": "T7, FEV (Homo sapiens, UniProt Q99581 1-238)", "T7 sequence": "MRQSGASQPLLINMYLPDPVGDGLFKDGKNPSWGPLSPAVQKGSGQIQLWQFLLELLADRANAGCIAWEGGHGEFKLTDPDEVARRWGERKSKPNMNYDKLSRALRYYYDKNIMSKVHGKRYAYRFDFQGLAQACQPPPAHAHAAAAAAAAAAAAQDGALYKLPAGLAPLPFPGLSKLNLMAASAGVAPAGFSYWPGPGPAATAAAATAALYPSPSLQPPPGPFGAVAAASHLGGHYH", "details": "protein: recombinant; tags: N-terminal GST; dsDNA, one strand shown", "procedure,_shortened": "as §1"}, "ETV5": {"molecular_target": "ETV5 (Homo sapiens, UniProt P41161 1-510)", "sequence (P41161 whole entry)": "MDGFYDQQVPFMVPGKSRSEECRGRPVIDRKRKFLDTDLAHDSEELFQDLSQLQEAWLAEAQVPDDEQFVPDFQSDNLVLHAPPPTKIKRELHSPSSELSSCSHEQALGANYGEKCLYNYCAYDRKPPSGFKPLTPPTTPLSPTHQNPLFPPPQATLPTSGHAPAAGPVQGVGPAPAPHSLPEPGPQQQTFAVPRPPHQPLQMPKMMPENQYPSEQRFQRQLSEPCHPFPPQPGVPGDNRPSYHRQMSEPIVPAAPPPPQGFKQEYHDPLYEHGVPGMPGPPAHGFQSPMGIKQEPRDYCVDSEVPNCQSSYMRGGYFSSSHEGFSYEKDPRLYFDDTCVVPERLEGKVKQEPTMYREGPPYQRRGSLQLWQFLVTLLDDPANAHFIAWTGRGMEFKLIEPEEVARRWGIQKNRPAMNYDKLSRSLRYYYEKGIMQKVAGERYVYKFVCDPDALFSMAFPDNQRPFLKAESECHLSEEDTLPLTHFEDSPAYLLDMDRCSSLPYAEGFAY", "details": "protein: recombinant; tags: N-terminal GST; dsDNA, one strand shown", "procedure,_shortened": "as §1"}, "HSF1": {"molecular_target": "HSF1 (Homo sapiens, UniProt Q00613 1-529)", "sequence (Q00613 whole entry)": "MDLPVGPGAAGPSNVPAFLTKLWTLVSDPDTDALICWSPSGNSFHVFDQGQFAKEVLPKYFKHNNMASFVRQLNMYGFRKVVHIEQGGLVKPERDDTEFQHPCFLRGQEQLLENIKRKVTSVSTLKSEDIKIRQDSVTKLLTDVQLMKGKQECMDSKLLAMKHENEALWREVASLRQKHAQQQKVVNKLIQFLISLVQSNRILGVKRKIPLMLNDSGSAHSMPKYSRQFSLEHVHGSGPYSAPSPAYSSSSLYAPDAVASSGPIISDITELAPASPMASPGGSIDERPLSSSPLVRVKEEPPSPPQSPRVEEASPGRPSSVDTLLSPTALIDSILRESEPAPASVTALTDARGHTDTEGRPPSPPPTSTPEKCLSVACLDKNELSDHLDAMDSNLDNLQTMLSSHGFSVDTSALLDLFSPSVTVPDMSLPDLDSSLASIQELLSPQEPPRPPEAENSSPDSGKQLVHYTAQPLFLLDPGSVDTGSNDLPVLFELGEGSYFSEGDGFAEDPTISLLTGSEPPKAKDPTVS", "details": "protein: recombinant; tags: N-terminal GST; chain copies: 3; dsDNA, one strand shown", "procedure,_shortened": "as §1"}, "SPIC": {"molecular_target": "T8, SPIC (Homo sapiens, UniProt Q8N5J4 1-248)", "T8 sequence": "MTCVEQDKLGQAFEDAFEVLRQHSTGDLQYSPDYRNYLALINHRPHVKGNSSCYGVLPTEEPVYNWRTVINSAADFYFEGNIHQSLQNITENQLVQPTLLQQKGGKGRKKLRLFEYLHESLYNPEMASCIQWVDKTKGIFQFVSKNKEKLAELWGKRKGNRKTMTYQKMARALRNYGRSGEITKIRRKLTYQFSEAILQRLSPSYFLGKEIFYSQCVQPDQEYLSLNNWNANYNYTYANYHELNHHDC", "details": "protein: recombinant; tags: N-terminal GST; dsDNA, one strand shown", "procedure,_shortened": "as §1"}, "ELF4": {"molecular_target": "ELF4 (Homo sapiens, UniProt Q99607 1-663)", "sequence (Q99607 whole entry)": "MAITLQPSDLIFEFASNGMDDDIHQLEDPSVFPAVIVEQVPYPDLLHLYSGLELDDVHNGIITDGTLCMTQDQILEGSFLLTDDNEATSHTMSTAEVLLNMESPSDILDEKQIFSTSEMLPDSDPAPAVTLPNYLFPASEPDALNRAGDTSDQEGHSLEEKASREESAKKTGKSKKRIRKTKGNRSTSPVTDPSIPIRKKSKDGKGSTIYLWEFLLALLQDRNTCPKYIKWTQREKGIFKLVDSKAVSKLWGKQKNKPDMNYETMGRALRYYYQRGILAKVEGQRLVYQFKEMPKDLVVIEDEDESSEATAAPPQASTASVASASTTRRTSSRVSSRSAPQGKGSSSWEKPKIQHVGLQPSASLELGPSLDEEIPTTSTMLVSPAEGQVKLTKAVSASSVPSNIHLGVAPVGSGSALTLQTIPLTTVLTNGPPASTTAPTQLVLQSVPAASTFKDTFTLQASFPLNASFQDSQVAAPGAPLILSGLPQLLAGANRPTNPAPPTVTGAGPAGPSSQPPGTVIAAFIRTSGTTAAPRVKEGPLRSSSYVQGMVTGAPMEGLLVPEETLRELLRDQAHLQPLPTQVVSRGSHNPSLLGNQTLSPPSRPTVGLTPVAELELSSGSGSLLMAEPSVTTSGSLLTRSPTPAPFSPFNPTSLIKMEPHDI", "details": "protein: recombinant; tags: N-terminal GST; dsDNA, one strand shown", "procedure,_shortened": "as §1"}, "ELK4": {"molecular_target": "T9, ELK4 (Homo sapiens, UniProt P28324-2 1-405)", "T9 sequence": "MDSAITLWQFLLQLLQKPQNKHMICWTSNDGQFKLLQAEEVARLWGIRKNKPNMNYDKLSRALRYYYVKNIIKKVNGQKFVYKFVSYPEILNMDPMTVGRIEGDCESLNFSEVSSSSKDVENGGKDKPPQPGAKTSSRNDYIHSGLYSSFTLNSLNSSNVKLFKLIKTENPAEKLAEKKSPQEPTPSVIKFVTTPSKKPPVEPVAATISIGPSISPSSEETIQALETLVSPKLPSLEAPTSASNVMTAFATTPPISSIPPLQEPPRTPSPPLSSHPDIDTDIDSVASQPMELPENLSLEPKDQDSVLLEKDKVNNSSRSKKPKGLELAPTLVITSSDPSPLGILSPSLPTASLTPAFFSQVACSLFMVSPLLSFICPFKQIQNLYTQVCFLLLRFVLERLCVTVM", "details": "protein: recombinant; tags: N-terminal GST; dsDNA, one strand shown", "procedure,_shortened": "as §1"}, "ELF3": {"molecular_target": "T10, ELF3 (Homo sapiens, UniProt P78545 1-371)", "T10 sequence": "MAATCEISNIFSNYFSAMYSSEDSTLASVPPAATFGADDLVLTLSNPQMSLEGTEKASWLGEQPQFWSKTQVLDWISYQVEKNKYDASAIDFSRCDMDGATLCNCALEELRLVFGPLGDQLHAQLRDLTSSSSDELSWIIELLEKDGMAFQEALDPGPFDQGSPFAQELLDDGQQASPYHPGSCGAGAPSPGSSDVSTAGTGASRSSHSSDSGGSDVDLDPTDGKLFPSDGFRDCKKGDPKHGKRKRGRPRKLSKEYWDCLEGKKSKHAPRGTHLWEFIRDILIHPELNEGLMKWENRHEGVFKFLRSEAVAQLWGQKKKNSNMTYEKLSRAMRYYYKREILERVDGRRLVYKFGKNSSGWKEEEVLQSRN", "details": "protein: recombinant; tags: N-terminal GST; dsDNA, one strand shown", "procedure,_shortened": "as §1"}, "CRX": {"molecular_target": "CRX (Homo sapiens, UniProt O43186 1-299)", "sequence (O43186 whole entry)": "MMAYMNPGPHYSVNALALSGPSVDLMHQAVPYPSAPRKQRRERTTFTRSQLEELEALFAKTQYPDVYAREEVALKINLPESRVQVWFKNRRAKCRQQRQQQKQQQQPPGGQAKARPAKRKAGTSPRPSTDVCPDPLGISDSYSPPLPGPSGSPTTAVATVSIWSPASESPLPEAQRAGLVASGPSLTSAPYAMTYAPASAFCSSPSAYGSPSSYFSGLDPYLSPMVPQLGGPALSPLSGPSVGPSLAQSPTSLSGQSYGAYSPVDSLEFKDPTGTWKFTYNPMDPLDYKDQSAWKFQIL", "details": "protein: recombinant; tags: N-terminal GST; dsDNA, one strand shown", "procedure,_shortened": "as §1"}, "ETV1": {"molecular_target": "ETV1 (Homo sapiens, UniProt P50549 1-477)", "sequence (P50549 whole entry)": "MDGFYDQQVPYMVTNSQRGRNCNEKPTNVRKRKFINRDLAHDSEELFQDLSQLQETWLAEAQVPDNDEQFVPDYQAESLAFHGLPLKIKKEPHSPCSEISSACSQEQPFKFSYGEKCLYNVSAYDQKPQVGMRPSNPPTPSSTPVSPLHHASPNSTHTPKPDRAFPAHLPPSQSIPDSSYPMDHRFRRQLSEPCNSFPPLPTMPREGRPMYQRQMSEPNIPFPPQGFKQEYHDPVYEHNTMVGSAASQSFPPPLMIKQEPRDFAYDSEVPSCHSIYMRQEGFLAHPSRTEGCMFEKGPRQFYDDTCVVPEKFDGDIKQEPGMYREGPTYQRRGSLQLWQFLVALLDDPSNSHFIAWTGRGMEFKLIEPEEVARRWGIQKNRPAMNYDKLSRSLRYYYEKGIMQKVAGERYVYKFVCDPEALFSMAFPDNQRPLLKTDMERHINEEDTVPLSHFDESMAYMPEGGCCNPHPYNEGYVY", "details": "protein: recombinant; tags: N-terminal GST; dsDNA, one strand shown", "procedure,_shortened": "as §1"}}}
{"sequence": "AAGGTT", "values": [{"measurement": "binding signal", "setting": "FLI1", "result": "1.09 fold enrichment (6-mer frequency, TF over GST control)"}, {"measurement": "binding signal", "setting": "ELK1", "result": "1.15 fold enrichment (6-mer frequency, TF over GST control)"}, {"measurement": "binding signal", "setting": "GABPA", "result": "1.13 fold enrichment (6-mer frequency, TF over GST control)"}, {"measurement": "binding signal", "setting": "ERG", "result": "1.07 fold enrichment (6-mer frequency, TF over GST control)"}, {"measurement": "binding signal", "setting": "ELF1", "result": "1.05 fold enrichment (6-mer frequency, TF over GST control)"}, {"measurement": "binding signal", "setting": "EHF", "result": "1.1 fold enrichment (6-mer frequency, TF over GST control)"}, {"measurement": "binding signal", "setting": "SPIB", "result": "1.01 fold enrichment (6-mer frequency, TF over GST control)"}, {"measurement": "binding signal", "setting": "ELK3", "result": "1.12 fold enrichment (6-mer frequency, TF over GST control)"}, {"measurement": "binding signal", "setting": "FEV", "result": "1.02 fold enrichment (6-mer frequency, TF over GST control)"}, {"measurement": "binding signal", "setting": "ETV5", "result": "1.01 fold enrichment (6-mer frequency, TF over GST control)"}, {"measurement": "binding signal", "setting": "HSF1", "result": "1.27 fold enrichment (6-mer frequency, TF over GST control)"}, {"measurement": "binding signal", "setting": "SPIC", "result": "1.03 fold enrichment (6-mer frequency, TF over GST control)"}, {"measurement": "binding signal", "setting": "ELF4", "result": "1.09 fold enrichment (6-mer frequency, TF over GST control)"}, {"measurement": "binding signal", "setting": "ELK4", "result": "1.12 fold enrichment (6-mer frequency, TF over GST control)"}, {"measurement": "binding signal", "setting": "ELF3", "result": "1.35 fold enrichment (6-mer frequency, TF over GST control)"}, {"measurement": "binding signal", "setting": "CRX", "result": "1.17 fold enrichment (6-mer frequency, TF over GST control)"}, {"measurement": "binding signal", "setting": "ETV1", "result": "1.07 fold enrichment (6-mer frequency, TF over GST control)"}]}
